Laboratory results reported in PubChem BioAssay (EPA / NIEHS).
Records with an inconclusive call do not appear. Active and inactive are the calls of the source. How the source made its calls, unless noted: active means hit-call score of the fitted dose curve at least 0.9, where 1 is the maximum; inconclusive means response in the unintended direction; inactive means score below 0.9. Peptide text beside a SMILES is read from it.

Tests used:
[1] = CCTE_Mundy_HCI_iCellGluta_NOG_NeuriteLength: CCTE's Neurite Outgrowth Assay in iCellGluta cells for Neurite Length, Mundy Lab (AID 2284318)
Outline: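 Automated high-content imaging of betaIII-tubulin (Alexa Fluor-488) and Hoechst-stained cells gave neurite length, normalized to the DMSO baseline.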

[2] = CCTE_Mundy_HCI_iCellGluta_NOG_NeuriteCount: CCTE's Neurite Outgrowth Assay in iCellGluta cells for Neurite Count, Mundy Lab (AID 2284342);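 further: chemical exposure about 48 hours starting 2 hours after plating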
[3] = IUF_NPC1_cytotoxicity_72hr: Cytotoxicity Assessment at 72 hours in the Leibniz Research Institute for Environmental Medicine (IUF) Neural Progenitor Cell Proliferation Assay (NPC1) (AID 2284332);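 further: rising LDH signal means more cytotoxicity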
Outline: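 Single human fetal cortex neural progenitor spheres (GW 16-19, 0.25-0.35 mm) in EGF/FGF proliferation medium were exposed to compound for 72 h at 37C without renewal. Medium LDH release was read as resorufin fluorescence and fitted as gain-of-signal.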

[4] = CCTE_Mundy_HCI_iCellGluta_NOG_NeuronCount: CCTE's Neurite Outgrowth Assay in iCellGluta cells for Neuron Count, Mundy Lab (AID 2284340);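 further: cells fixed about 48 h after compound addition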
Outline: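 Neuron count read by automated high-content imaging of Hoechst 33342 and betaIII-tubulin/Alexa Fluor-488 labelling in human iPSC glutamatergic neurons. Activity fitted relative to DMSO.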

[5] = TAMU_PeakParms_SingleDonor1434_Asystole: Texas A&M University (TAMU) 1.5-hr Human Induced Pluripotent Stem Cell (iPSC)-derived Cardiomyocytes Calcium (Ca+2) Flux Assay for Cardiotoxicity: Asystole (quiescence of beating) (AID 2284328)
Outline: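 Average Ca2+-flux peak frequency (beats/s) was recorded in single-donor iPSC-derived cardiomyocytes after 90 min exposure (0.2–100 uM final, 0.5% DMSO). Asystole POD set as EC95 against DMSO, no preprocessing.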

[6] = test system: SERPINA7 (gene 6906); test: CCTE_GLTED_hTBG: CCTE's human Thyroxine-binding Globulin (TBG) Inhibition Assay, Great Lakes Toxicology and Ecology Division (GLTED) Lab (AID 2284343);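 further: active chemicals lower fluorescence versus DMSO baseline by displacing probe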
Outline: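 Cell-free binding assay in which human TBG is incubated with test chemical for 2 hours and displacement of the fluorescent probe ANSA is read at 380 nm excitation/475 nm emission. Activity is fitted against DMSO as the negative control.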

[7] = CCTE_Deisenroth_5AR_NBTE_donor: CCTE's 5alpha-reductase NanoBRET Target Engagement Assay […], Deisenroth Lab (AID 2284319; active means hit-call score of the fitted dose curve at least 0.9, where 1 is the maximum; inactive means score below 0.9); details: actives raise or lower the signal
Outline: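 HEK293T cells transiently expressing SRD5A2-NanoLuc, exposed 5 h to chemicals (8 points, 10 nM - 29.9 uM), with testosterone tracer for the final 2 h. Donor luminescence at 460 nm read after Nano-Glo substrate plus extracellular NanoLuc inhibitor; bidirectional fit versus DMSO.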

[8] = CCTE_Deisenroth_5AR_NBTE_acceptor: CCTE's 5alpha-reductase NanoBRET Target Engagement Assay - Autofluorescence Screen, Deisenroth Lab (AID 2284321; active means hit-call score of the fitted dose curve at least 0.9, where 1 is the maximum; inactive means score below 0.9;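 further: compound fluorescence in the acceptor channel under 460 nm excitation flags autofluorescence artifacts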); details: actives raise or lower the signal
Outline: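 Chemicals diluted to a nominal 100 uM in DMSO were scanned at 460 nm excitation. Samples were read in three independent runs (n=3). Gain or loss of acceptor signal was fitted relative to DMSO.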

[9] = test system: SRD5A2 (gene 6716); test: CCTE_Deisenroth_5AR_NBTE_ratio: CCTE's 5alpha-reductase NanoBRET Target Engagement Assay - Ratio, Deisenroth Lab (AID 2284322; active means hit-call score of the fitted dose curve at least 0.9, where 1 is the maximum; inactive means score below 0.9); details: actives raise or lower the signal
Outline: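 Reverse-transfect HEK293T with pNLF1-C-SRD5A2, express 20 h. Pre-incubate cells with chemical 3 h (8-point series, 10 nM - 29.9 uM, duplicate). Add testosterone tracer, 2 h more. Add substrate/inhibitor, read donor and acceptor emission.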

[10] = CCTE_Deisenroth_H295R-HTRF_384WELL_ESTRADIOL: CCTE's H295R-HTRF Assay Evaluation of Estradiol Concentration, Deisenroth Lab (AID 2284361; active means hit-call score of the fitted dose curve at least 0.9, where 1 is the maximum; inactive means score below 0.9); details: actives raise or lower the signal
Outline: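 H295R cells exposed 48 h to chemicals at 0.001 - 100 uM final (nine points, triplicate); estradiol in conditioned medium measured by HTRF immunoassay, fitted bidirectionally versus DMSO. Viability by CellTiter-Glo on same plates.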

[11] = CCTE_Deisenroth_H295R-HTRF_384WELL_TESTOSTERONE: CCTE's H295R-HTRF Assay Evaluation of Testosterone Concentration, Deisenroth Lab (AID 2284373; active means hit-call score of the fitted dose curve at least 0.9, where 1 is the maximum; inactive means score below 0.9); details: actives raise or lower the signal
Outline: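 H295R cells were acclimated 24 h, then exposed 48 h to nine concentrations (0.001–100 uM final) in technical triplicate, n=5. Testosterone in conditioned medium was measured by HTRF (em 620/665 nm). Fitting was bidirectional versus DMSO; CellTiter-Glo viability ran on the same plates.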

[12] = CCTE_Deisenroth_H295R-HTRF_384WELL_CTOX: Cytotoxicity Assessment in CCTE's H295R-HTRF Assay, Deisenroth Lab (AID 2284380)
Outline: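 H295R adrenocortical carcinoma cells plated 24 h, then exposed 48 h to nine-point series 0.001–100 uM final, triplicate, n=5. ATP measured by CellTiter-Glo 2.0 luminescence on same plates after medium collection; loss versus DMSO.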

[13] = test system: Brachyury (BRA) Protein Expression, Deisenroth Lab, TBXT (gene 6862); test: CCTE_Deisenroth_DEVTOX-GLR_legacy_Bra: (Legacy) CCTE's DevTox GLR-Endo Assay Evaluation of Brachyury (BRA) Protein Expression, Deisenroth Lab (AID 2284329; active means hit-call score of the fitted dose curve at least 0.9, where 1 is the maximum; inactive means score below 0.9)
Outline: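 Human pluripotent RUES2-GLR line was exposed twice during 48 h differentiation to a 10-point series, 1 nM - 200 uM. Fraction of Bra-positive cells was scored by imaging against pluripotent baseline and fitted after 0.2% DMSO subtraction.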

[14] = CCTE_Deisenroth_DEVTOX-GLR_legacy_CellCount: (Legacy) Viability Assessment in CCTE's DevTox GLR-Endo Assay, Deisenroth Lab (AID 2284331; active means hit-call score of the fitted dose curve at least 0.9, where 1 is the maximum; inactive means score below 0.9); details: actives raise or lower the signal
Outline: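 Human pluripotent RUES2-GLR cells differentiated 48 h with two 24-h-interval exposures, 10-point 1 nM–200 uM series, 0.2% DMSO. Fixed nuclei counted by high-content imaging (5 fields/well); bidirectional fit vs DMSO, n≥4.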

[15] = test system: SRY-box transcription factor 17 (SOX17) Protein Expression, Deisenroth Lab, SOX17 (gene 64321); test: CCTE_Deisenroth_DEVTOX-GLR_legacy_Sox17: (Legacy) CCTE's DevTox GLR-Endo Assay Evaluation of SRY-box transcription factor 17 (SOX17) Protein Expression, Deisenroth Lab (AID 2284341; active means hit-call score of the fitted dose curve at least 0.9, where 1 is the maximum; inactive means score below 0.9); details: actives raise or lower the signal
Outline: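 RUES2-GLR human pluripotent cells differentiated toward endoderm for 48 h, dosed twice at 24 h intervals (1 nM–200 uM, 10 points). Imaging gives % SOX17+ cells (intensity >5x BMAD above pluripotent control median); bidirectional fit versus 0.2% DMSO.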

[16] = test system: SRY-box transcription factor 2 (SOX2) Protein Expression, Deisenroth Lab, SOX2 (gene 6657); test: CCTE_Deisenroth_DEVTOX-GLR_legacy_Sox2: (Legacy) CCTE's DevTox GLR-Endo Assay Evaluation of SRY-box transcription factor 2 (SOX2) Protein Expression, Deisenroth Lab (AID 2284346; active means hit-call score of the fitted dose curve at least 0.9, where 1 is the maximum; inactive means score below 0.9)
Outline: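 hPSC RUES2-GLR, 384-well; 24 h seed → 48 h endoderm differentiation, 2 doses q24h, 1 nM–200 uM. Fix, nuclear dye, 5 fields/well. Sox2+ cells/cell count; cell positive if >5x BMAD over endoderm ctrl; gain direction vs DMSO.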

[17] = test system: TTR (gene 7276); test: CCTE_GLTED_hTTR_0.5uM: CCTE's human Transthyretin (hTTR) Inhibition Assay, with 0.5uM TTR, Great Lakes Toxicology and Ecology Division (GLTED) Lab (AID 2284320; active means hit-call score of the fitted dose curve at least 0.9, where 1 is the maximum; inactive means score below 0.9)
Outline: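 Cell-free displacement assay in which human TTR at 0.5 uM was incubated with test chemical for 2 h. Displacement of the ANSA probe was read by fluorescence at 380 nm excitation/475 nm emission. Loss of signal was fitted in the positive direction versus DMSO.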

[18] = Tanguay_ZF_120hpf_MO24: Oregon State University Tanguay Lab 24 Hour Post-fertilization zebrafish Assay for Mortality (AID 2284389; active means hit-call score of the fitted dose curve at least 0.9, where 1 is the maximum; inactive means score below 0.9)
Outline: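 Dechorionated wild-type zebrafish embryos, 1 per well, statically exposed from 6 hpf at 28C, 0.64% DMSO final. Mortality scored as binary present/absent at 24 hpf by brightfield microscopy, relative to DMSO.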

[19] = Tanguay_ZF_120hpf_DP24: Oregon State University Tanguay Lab 24 Hour Post-fertilization zebrafish Assay for Delayed Development (AID 2284390; active means hit-call score of the fitted dose curve at least 0.9, where 1 is the maximum; inactive means score below 0.9)
Outline: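 Dechorionated 5D wild-type zebrafish embryos exposed statically from 6 hpf, one per well, 0.64% DMSO final, 28 C, sealed and dark. Developmental progression scored at 24 hpf by brightfield as binary present/absent; dead embryos excluded.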

Which outcome [1] does the source give for Cc1noc(NS(=O)(=O)c2ccc(N)cc2)c1C here?
Its outcome is “inactive”.

What about the outcome [2] of the same compound?
The outcome was “inactive”.

Which results are given for Cc1c(C(=O)c2c[nH]n(C)c2=O)ccc(S(C)(=O)=O)c1C1=NOCC1?
outcome [1]: inactive; outcome [3]: inactive; outcome [4]: inactive; outcome [2]: inactive

Which outcome [5] does the source give for COC(=O)[C@H](Cc1ccccc1)NC(=O)[C@@H](N)CC(=O)O (H-Asp-Phe-OMe) here?
Its outcome is “inactive”.

And the outcome [4]?
Its outcome is “inactive”.

What about the outcome [2] of the same compound?
Its outcome is “inactive”.

With Cc1ccc(C)c(OCCCC(C)(C)C(=O)O)c1 as the compound, how does the AC50 [6] read?
The AC50 was 27 µM (active).

What does the source list for C=C[C@@]1(C)CC(=O)[C@]2(O)[C@@]3(C)[C@@H](O)CCC(C)(C)[C@@H]3[C@H](O)[C@H](OC(C)=O)[C@@]2(C)O1?
AC50 [7]: 9.91 µM (active); outcome [8]: inactive; outcome [9]: inactive; AC50 [10]: 3.68 µM (active); AC50 [11]: 0.566 µM (active); outcome [12]: inactive

Which outcome [13] does the source give for CC1(C)[C@@H]2CC[C@@]1(C)C(=O)C2 here?
The outcome was “inactive”.

And the outcome [14]?
Its outcome is “inactive”.

What about the outcome [15] of the same compound?
The outcome was “inactive”.

And the outcome [16]?
The outcome was “inactive”.

Which AC50 [6] does the source give for O=C(Oc1ccccc1)c1ccccc1O here?
Its AC50 is 2.52 µM (active).

Which results are given for C[N+](C)(C)CCCNS(=O)(=O)C(F)(F)C(F)(F)C(F)(F)C(F)(F)C(F)(F)C(F)(F)C(F)(F)C(F)(F)F?
AC50 [17]: 1.04 µM (active); outcome [18]: inactive; AC50 [19]: 89.2 µM (active)

With COc1ccc(C(=O)c2ccccc2)c(O)c1 as the compound, how does the AC50 [6] read?
Its AC50 is 7.45 µM (active).

Which AC50 [6] does the source give for Oc1ccccc1Cc1ccccc1O here?
The AC50 was 8.67 µM (active).
